PubChem BioAssay (EPA / NIEHS)
Activity calls are given as the source filed them. How the source made its calls: active means hit-call score of the fitted dose curve at least 0.9, where 1 is the maximum; inactive means score below 0.9.

test system: not listed separately; assay: ATG_SREBP_CIS: Attagene CIS-FACTORIAL HepG2 Assay for human Sterol Regulatory Element Binding (SREBP) (AID 2282962); conditions: HepG2 Attagene cis-factorial SREBP reporter, mRNA; actives raise or lower the signal
Procedure, shortened: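 Endogenous SREBP activity read as cis-element-driven reporter transcript in transiently transfected HepG2, 24 h post-dosing; quantified via RT-PCR plus capillary electrophoresis of fluorescent fragments. Gain or loss of signal fitted relative to DMSO baseline.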

| SMILES | outcome | AC50 |
| --- | --- | --- |
| N#[N+]c1ccc2c(S(=O)(=O)[O-])cccc2c1O | inactive |  |
| Cc1ccc([N+](=O)[O-])cc1S(=O)(=O)O | inactive |  |
| NC(=O)N=NC(N)=O | inactive |  |
| CCCCC(CC)COC(=O)c1ccccc1 (stereo unspecified) | inactive |  |
| Oc1ccc(Cl)cc1Cc1cc(Cl)ccc1O |  | 7.54 µM (active) |
| CCCOCCOCCOCCO | inactive |  |
| Cc1ccc2c(c1)C(=O)c1ccccc1C2=O | inactive |  |
| [Cl][Nd]([Cl])[Cl] | inactive |  |
| O=Cc1ccc(CO)o1 | inactive |  |
| CCN(CC#N)c1cccc(C)c1 | inactive |  |
| CCc1c(C(=O)O)c(=O)cnn1-c1ccc(Cl)cc1 | inactive |  |
| Nc1ccc(N)c(Cl)c1 |  | 43.7 µM (active) |
| CC(=O)OCC(C)OC(C)=O (stereo unspecified) | inactive |  |
| NC(=O)OCC(COC(N)=O)c1ccccc1 | inactive |  |
| c1ccc(-c2ccccn2)nc1 | inactive |  |
| CC(C)(Oc1ccc(C2CC2(Cl)Cl)cc1)C(=O)O (stereo unspecified) | inactive |  |
| CCCCCCCCCCCCCCCC(=O)OCC | inactive |  |

| SMILES | outcome | AC50 |
| --- | --- | --- |
| CCO[Si](CCCN=C=O)(OCC)OCC | inactive |  |
| c1cc(N(CC2CO2)CC2CO2)ccc1OCC1CO1 (stereo unspecified) |  | 68.3 µM (active) |
| C=CCCCCCCCCC(=O)OCCCC | inactive |  |
| C=C(C)CCO | inactive |  |
| CCCc1ccc(OC)cc1 | inactive |  |
| COC(=O)/C=C\C(=O)O | inactive |  |
| CCC(CC)C(=O)O | inactive |  |
| C=C(C)[C@H]1CC=C(C)CC1 | inactive |  |
| O=C(Cl)c1cc(C(=O)Cl)cc(C(=O)Cl)c1 | inactive |  |
| CCCCC(CC)COC(=O)c1ccccc1O (stereo unspecified) | inactive |  |
| NC(=O)NNC(N)=O | inactive |  |
| CCCC(=O)OCc1ccccc1 | inactive |  |
| CCCOC(=O)CCCCC(=O)OCCC | inactive |  |
| SCCc1cnccn1 | inactive |  |
| CC[C@H]1OC(=O)[C@H](C)[C@@H](O[C@H]2C[C@@](C)(OC)[C@@H](O)[C@H](C)O2)[C@H](C)[C@@H](O[C@@H]2O[C@H](C)C[C@H](N(C)C)[C@H]2O)[C@](C)(O)C[C@@H](C)C(=NOCOCCOC)[C@H](C)[C@@H](O)[C@]1(C)O | inactive |  |
| COC(=O)C1=C(C)NC(C)=C(C(=O)OCC(C)C)C1c1ccccc1[N+](=O)[O-] (stereo unspecified) | inactive |  |
| O=C(O)Cc1c(Cl)ccc(Cl)c1Cl | inactive |  |

target: Signal transducer and activator of transcription 3 (Homo sapiens) (UniProt P40763); assay: ATG_STAT3_CIS: Attagene CIS-FACTORIAL HepG2 Assay for human Signal Transducer and Activator of Transcription 3 (STAT3) (AID 2282963); conditions: HepG2, Attagene cis-factorial STAT3 reporter transcription; actives raise or lower the signal
Procedure, shortened: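 Readout is reporter transcript quantified by RT-PCR and capillary electrophoresis, with 6-FAM primer extension and HpaI digestion. Total RNA is taken 24 h after dosing transiently transfected HepG2 carrying cis-regulated reporter units. Bidirectional fit against DMSO.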

Signal transducer and activator of transcription 3 (Homo sapiens), sequence (P40763 whole entry, looked up): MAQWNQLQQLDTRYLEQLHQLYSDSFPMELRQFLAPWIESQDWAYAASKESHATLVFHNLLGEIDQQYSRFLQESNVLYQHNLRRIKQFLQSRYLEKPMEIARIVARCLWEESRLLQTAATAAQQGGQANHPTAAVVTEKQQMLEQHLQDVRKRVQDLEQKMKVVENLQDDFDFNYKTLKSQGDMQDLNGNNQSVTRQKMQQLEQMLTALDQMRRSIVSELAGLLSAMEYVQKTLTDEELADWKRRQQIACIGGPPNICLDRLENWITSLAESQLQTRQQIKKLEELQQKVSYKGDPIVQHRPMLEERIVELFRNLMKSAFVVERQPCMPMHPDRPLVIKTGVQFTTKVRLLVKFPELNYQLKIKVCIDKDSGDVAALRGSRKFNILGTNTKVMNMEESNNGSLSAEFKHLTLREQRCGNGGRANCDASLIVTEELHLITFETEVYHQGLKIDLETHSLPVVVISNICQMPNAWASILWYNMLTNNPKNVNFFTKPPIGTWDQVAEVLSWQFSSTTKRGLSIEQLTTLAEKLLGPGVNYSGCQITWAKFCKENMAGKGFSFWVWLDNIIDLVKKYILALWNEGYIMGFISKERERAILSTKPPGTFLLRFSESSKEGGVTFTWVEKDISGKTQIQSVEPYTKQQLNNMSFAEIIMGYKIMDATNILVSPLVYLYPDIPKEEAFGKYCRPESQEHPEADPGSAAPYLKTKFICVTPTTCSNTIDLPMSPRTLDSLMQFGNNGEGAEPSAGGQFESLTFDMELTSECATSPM

| SMILES | outcome |
| --- | --- |
| N#[N+]c1ccc2c(S(=O)(=O)[O-])cccc2c1O | inactive |
| COCc1c(C(C)C)nc(C(C)C)c(/C=C/[C@@H](O)C[C@@H](O)CC(=O)O)c1-c1ccc(F)cc1 | inactive |
| Cc1ccc([N+](=O)[O-])cc1S(=O)(=O)O | inactive |
| CCC(CO)CO | inactive |
| O=S(=O)(O)c1cc(S(=O)(=O)O)c2ccc3c(S(=O)(=O)O)cc(S(=O)(=O)O)c4ccc1c2c43 | inactive |
| NC(=O)N=NC(N)=O | inactive |
| CCCCC(CC)COC(=O)c1ccccc1 (stereo unspecified) | inactive |
| Oc1ccc(Cl)cc1Cc1cc(Cl)ccc1O | inactive |
| CCCOCCOCCOCCO | inactive |
| Cc1ccc2c(c1)C(=O)c1ccccc1C2=O | inactive |
| CC(C)c1ccc(C=O)cc1 | inactive |
| [Cl][Nd]([Cl])[Cl] | inactive |
| O=Cc1ccc(CO)o1 | inactive |
| CCN(CC#N)c1cccc(C)c1 | inactive |
| CCC(C)C=O (stereo unspecified) | inactive |
| CCc1c(C(=O)O)c(=O)cnn1-c1ccc(Cl)cc1 | inactive |
| Nc1ccc(N)c(Cl)c1 | inactive |
| CC(=O)OCC(C)OC(C)=O (stereo unspecified) | inactive |
| NC(=O)OCC(COC(N)=O)c1ccccc1 | inactive |

| SMILES | outcome |
| --- | --- |
| c1ccc(-c2ccccn2)nc1 | inactive |
| C=CC(C)(C)C | inactive |
| CC(C)(Oc1ccc(C2CC2(Cl)Cl)cc1)C(=O)O (stereo unspecified) | inactive |
| CCCCCCCCCCCCCCCC(=O)OCC | inactive |
| c1cc(N(CC2CO2)CC2CO2)ccc1OCC1CO1 (stereo unspecified) | inactive |
| C=CCCCCCCCCC(=O)OCCCC | inactive |
| CCCc1ccc(OC)cc1 | inactive |
| COC(=O)/C=C\C(=O)O | inactive |
| C=C(C)[C@H]1CC=C(C)CC1 | inactive |
| O=C(Cl)c1cc(C(=O)Cl)cc(C(=O)Cl)c1 | inactive |
| CCCCC(CC)COC(=O)c1ccccc1O (stereo unspecified) | inactive |
| NC(=O)NNC(N)=O | inactive |
| CCCC(=O)OCc1ccccc1 | inactive |
| CCCOC(=O)CCCCC(=O)OCCC | inactive |
| SCCc1cnccn1 | inactive |
| CC[C@H]1OC(=O)[C@H](C)[C@@H](O[C@H]2C[C@@](C)(OC)[C@@H](O)[C@H](C)O2)[C@H](C)[C@@H](O[C@@H]2O[C@H](C)C[C@H](N(C)C)[C@H]2O)[C@](C)(O)C[C@@H](C)C(=NOCOCCOC)[C@H](C)[C@@H](O)[C@]1(C)O | inactive |
| COC(=O)C1=C(C)NC(C)=C(C(=O)OCC(C)C)C1c1ccccc1[N+](=O)[O-] (stereo unspecified) | inactive |
| O=C(O)Cc1c(Cl)ccc(Cl)c1Cl | inactive |
